Test results taken from the supplement of paper PMC3334620.
Whole data set: some 33,000 sequences, median “E-score (-0.5 to 0.5)” near -0.056, cut for the highest 2% near 0.38. This excerpt belongs to a sample that is enriched for the highest values.

Molecular target: Stb4 (UniProt P50104)
Experiment: PBM E-score (8-mer binding enrichment) (E-score (-0.5 to 0.5)); higher = stronger / more preferred TF binding
Settings: protein concentration: 200 nM; construct: GST-DNA-binding domain
In short: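 Universal all-10-mer Agilent arrays, double-stranded by primer extension on fresh or once-stripped slides, were probed with about 100-200 nM GST-tagged yeast transcription factors made by PURExpress. Fluorescent anti-GST detected bound protein, and masliner normalised the scans. E-scores from the Universal PBM Analysis Suite were given to each ungapped eight-base word pooled with its reverse complement.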

UniProt P50104, sequence (P50104 whole entry): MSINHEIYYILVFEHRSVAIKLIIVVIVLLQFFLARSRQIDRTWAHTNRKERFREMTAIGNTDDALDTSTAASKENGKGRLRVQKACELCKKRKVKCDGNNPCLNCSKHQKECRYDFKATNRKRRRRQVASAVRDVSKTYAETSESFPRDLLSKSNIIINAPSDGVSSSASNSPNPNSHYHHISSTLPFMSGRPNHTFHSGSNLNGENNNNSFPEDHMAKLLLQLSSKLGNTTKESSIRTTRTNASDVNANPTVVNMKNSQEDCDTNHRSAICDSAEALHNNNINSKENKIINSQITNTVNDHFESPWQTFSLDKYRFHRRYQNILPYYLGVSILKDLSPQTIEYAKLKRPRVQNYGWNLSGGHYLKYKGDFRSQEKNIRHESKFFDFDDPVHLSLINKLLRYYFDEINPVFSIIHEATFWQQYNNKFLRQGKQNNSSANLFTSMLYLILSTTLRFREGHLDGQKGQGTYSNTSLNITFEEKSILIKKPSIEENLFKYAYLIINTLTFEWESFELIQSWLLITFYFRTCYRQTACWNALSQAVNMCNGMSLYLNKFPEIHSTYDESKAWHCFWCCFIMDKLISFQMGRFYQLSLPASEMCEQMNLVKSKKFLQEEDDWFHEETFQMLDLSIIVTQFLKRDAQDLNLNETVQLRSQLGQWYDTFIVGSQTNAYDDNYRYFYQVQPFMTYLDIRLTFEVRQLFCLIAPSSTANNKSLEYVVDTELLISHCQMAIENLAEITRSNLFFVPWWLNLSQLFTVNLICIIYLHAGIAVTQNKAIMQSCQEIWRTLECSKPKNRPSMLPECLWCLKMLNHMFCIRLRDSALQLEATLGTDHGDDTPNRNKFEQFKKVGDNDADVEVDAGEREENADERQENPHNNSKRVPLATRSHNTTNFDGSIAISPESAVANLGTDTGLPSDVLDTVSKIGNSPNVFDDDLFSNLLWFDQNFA

Sequence | PBM E-score
ACTCCAAC | -0.11
ATTGGTAA | -0.137
CATCTCGG | 0.458
GCCGGAAC | 0.428
ACTCCAAA | -0.0951
CGGATACG | 0.409
ACCTTCGT | -0.0808
GCGAGGCA | 0.0697
AGGGGAAT | 0.0637
AAACTCGT | -0.228
CATATCCG | 0.403
CGATCGCC | 0.0955
AGTTCCCG | 0.396
GTAAGACA | -0.166
CCCCCGGA | 0.176
GAGAAATA | 0.0451
CGATCCGA | 0.475
GTAGCCAA | -0.025
ATCTCGCA | -0.035
CCCTCGCC | -0.217
GCAGGCCC | -0.0954
GGTGAGTA | -0.183
ATCGGCGC | 0.205
ATATCCGG | 0.424
CGGGTAGA | 0.389
ACCAGGCG | -0.159

Sequence | PBM E-score
ATTCACAA | -0.0973
CATTCGGC | 0.409
ATCGGCCG | 0.305
ATCTTCCA | -0.137
CTCCGGTA | 0.254
ATTTCCCA | -0.0128
GATAGCGA | -0.0238
GCATATGC | -0.173
TGATTGCA | -0.0923
AGGAACTG | -0.148
ACCGAGCT | 0.365
AGGTCCCG | 0.325
CCTGCCGA | 0.359
CGACTTGA | -0.0925
ACCCGCTA | 0.151
AGCTTCCG | 0.423
AACACCGG | 0.248
AATTAAAT | -0.0575
AACTTCGC | -0.041
GGGGTTTA | -0.0416
CACTTCCC | 0.0457
CATGGGCG | -0.0118
CTCGGATA | 0.49
AGAAGGAA | 0.0573
CCGAGGCG | 0.398
GTCGTGAA | -0.19

Sequence | PBM E-score
GTAAGCAC | -0.144
CGGTAACA | 0.238
CTATCCCC | -0.0734
GGTGCCGA | 0.402
AATTCTTA | -0.0318
ATTCAACC | 0.00448
ATGTTCGA | -0.112
CTGATATC | 0.136
GAACCCGA | 0.338
CTTGACGA | -0.0253
GTCGGAGA | 0.294
CGTGCCGA | 0.405
ACAAACCC | 0.0864
ACAGGACA | -0.0558
TACCCGGA | 0.415
GCGAGATA | 0.026
ATGGTCGC | -0.0565
TTCGGAAA | 0.474
AACCTCGA | -0.0623
ACTCGGGC | 0.263
ACTTCCTG | -0.0685
AGCCGAAT | 0.426
AAGTTCGC | -0.187
AATCATAA | -0.089
CCGATCCC | 0.34
ACGGATCC | 0.352

Sequence | PBM E-score
GTCAGGAC | -0.21
ACCCCATC | -0.109
AACTTCGG | 0.408
CATCCGCG | 0.285
AATATCCA | 0.0783
TCTCGGCA | 0.446
CCGAAAAA | 0.434
AACTCGGC | 0.364
CATATGAC | -0.132
ACGCTCGG | 0.42
GGACTTCA | -0.0404
CCCCGCTC | -0.0289
AACATCCG | 0.45
GAGGAATC | -0.07
ATCGGGTG | 0.366
TACTCAAA | -0.108
GGGAAGAA | 0.0883
GCCTACCC | 0.0606
CCTCCGCG | 0.159
GTTATCCA | 0.0169
ACCCGAAT | 0.425
ACCGGAAG | 0.388
GCCCGAGA | 0.352
CCGAGGTC | 0.424
ATTTCGAG | -0.0811
GCAGCCTA | -0.153

Sequence | PBM E-score
GGCCGAAA | 0.319
TCGAGCAA | -0.141
GTTCGGCA | 0.418
ACTGATAC | 0.0597
CGAGCCGC | 0.328
AAAAATCG | 0.0452
CATCGGTA | 0.345
TCGCGGAA | 0.315
AGCTCACA | -0.192
GCATCCGC | 0.295
AGCGATAT | -0.172
ACTTCGAA | -0.167
AAATCGGG | 0.317
CGTCGGAG | 0.275
ATTACCCG | 0.416
CTCGGTGC | 0.244
ATATTCCG | 0.393
GCACCCGA | 0.434
CACGCTTC | 0.0187
ATCTATAC | 0.0424
GGTCGGTA | 0.223
CACCGGAA | 0.412
CCTTTCAA | -0.112
GTCGGTAA | 0.333
ACGAACAG | -0.15
GATTCGCC | -0.0248

Sequence | PBM E-score
TACCAAAA | -0.12
TCTTGCAA | 0.0931
ACGGCAAA | 0.243
TCGCGTAA | 0.0292
AGCGGATC | 0.255
GAACGCGA | -0.0119
AAACTCGG | 0.419
CTCGAGTC | -0.0623
CCTTCCGC | 0.306
ACTTTCCT | -0.22
CTGCCATC | -0.0272
ACTGGTGA | -0.226
GCATCCTA | -0.163
CTAACCGC | 0.0169
GTCAGGCA | -0.118
ACCTTCGA | -0.171
ACCGAATA | 0.215
AGTTCCAA | 0.012
CGTCCGGC | 0.253
GCATCGGA | 0.359
GTGGTGAA | 0.0732
ATGCCAAA | -0.302
CAGGATAC | -0.198
ACTCCGAC | 0.32
GCCGAAGA | 0.362
GCTCCCAA | -0.272

Sequence | PBM E-score
GCTCGGAC | 0.391
GTATCCCA | -0.0937
CGCTTCCC | 0.188
ACTCATTG | -0.0916
AACCGGAG | 0.23
CTCAGTGC | -0.109
CGCGGAAC | 0.395
AAAAGAGC | -0.189
ATTTAAAT | -0.101
ACCTCGAG | -0.0838
CACGAAAA | -0.0798
CCACTGGG | -0.231
GATCTTCC | 0.285
GAAAAGTC | -0.011
GGGAATAA | 0.233
ACGAGGAG | -0.349
CGGATGAA | 0.433
ACCGGACT | 0.252
AGTATCGA | -0.072
GACCGCGA | 0.0256
